In the library only some 2.3% were active in any assay of this set; here they are far more common.
MITF TRPM1 inh: reduces MITF-dependent TRPM1 promoter luciferase signal; 0.83% of 330,000 active; AID 488899; inhibition, % at 12.5 µM; SK-MEL-5 TRPM1 promoter luciferase, 24 h;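 active = mean inhibition across replicates of 60% or more, whatever share of single replicates reaches that level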
LMP1 NFkB inh: inhibitors of Epstein-Barr LMP1-induced NF-kappaB reporter; 0.69% of 350,000 active; LMP1-induced NF-kappaB luciferase reporter cells, luminescence; inhibition, % at 12.5 µM; in the data active = inhibition above about 41%
Gli-Sufu block: antagonists of Gli-Sufu signaling; AID 588413; 0.74% of 340,000 active; Sufu-KO-LIGHT fibroblasts, Gli luciferase reporter luminescence; inhibition, % at 5 µM;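 active = inhibition above about 55%, limit read from the data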
697 NFkB inh: inhibitors of the PMA/ionomycin-induced NF-kB reporter in 697 B cells; 697 B-cell NF-kB luciferase reporter, 16 h; inhibition, % at 4 µM; 0.33% of 330,000 active; AID 435022; in the data active = inhibition above about 35%
Shn3 inh set2: reduces Shn3 3'UTR luciferase signal in osteoblasts | inhibition, % at 12.5 µM | Clone20 osteoblast Shn3 3'UTR firefly luciferase, 24 h | AID 588674 | 0.52% of 360,000 active;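 active = mean inhibition of at least 75% with every replicate also reaching 75%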
Jurkat NFkB inh: lowers PMA/ionomycin-induced NF-kB signal in Jurkat cells. PMA/ionomycin-induced NF-kB luciferase reporter, luminescence. inhibition, % at 4 µM. 0.53% of 330,000 active. AID 435003; in the data active = inhibition above about 50%
Each line names hits and unclear results; the compound was inactive in the other large screens.

C1=C(CCNc2ncnc3c2[nH]c2ccccc23)CCCC1	Gli-Sufu block 78 (no result: 697 NFkB inh, Jurkat NFkB inh)
COc1ccc(NC(=O)CN(C)C(=O)c2cc(C)on2)cc1	none
CCC1CCCCN1S(=O)(=O)c1ccc(NC(=O)c2nc(S(C)(=O)=O)ncc2Cl)cc1 (configuration not stated)	MITF TRPM1 inh 104, Shn3 inh set2 96
Cc1cccc(C)c1NC(=O)CNC(=O)C12CC3CC(CC(O)(C3)C1)C2	none
CCN(CC)S(=O)(=O)c1cc([N+](=O)[O-])ccc1NNC(=O)Nc1ccc(Cl)c(Cl)c1	LMP1 NFkB inh 46 (no result: Shn3 inh set2)
O=C(N/N=C/c1cccs1)c1n[nH]c2c1CCCC2	LMP1 NFkB inh 68.3
Cc1ccnc(NC(=O)c2ccc(OCC3CCCO3)cc2)c1 (configuration not stated)	LMP1 NFkB inh 45
Cc1ccccc1Nc1cc2ccccc2c(=O)[nH]1	MITF TRPM1 inh 69
O=C(NCCc1ccc(Cl)cc1)C12CC3CC(CC(O)(C3)C1)C2	LMP1 NFkB inh 58
O=C(N/N=C/c1cccc2cccnc12)c1ccccc1O	MITF TRPM1 inh 69, Shn3 inh set2 92
CCC(NC(=O)Nc1nnc(C(F)(F)F)s1)(C(F)(F)F)C(F)(F)F	LMP1 NFkB inh 46
Cc1ccc2c(c1)/C(=C/c1ccco1)C(=O)N2	none
CC(C)(C)OC(=O)COc1cc(OCC(=O)OC(C)(C)C)c2c(=O)cc(-c3ccccc3)oc2c1	none
N=c1n(CCN2CCCC2)c2ccccc2n1CC(O)c1ccc(Cl)c(Cl)c1 (configuration not stated)	MITF TRPM1 inh 99
CC(C)c1ccc(S(=O)(=O)/N=C2/C=C(Sc3ncn[nH]3)C(=O)c3ccccc32)cc1	none (no result: 697 NFkB inh, Jurkat NFkB inh)
O=[N+]([O-])c1cc(S(=O)(=O)N2CCCCCC2)ccc1F	MITF TRPM1 inh 93.0 (no result: 697 NFkB inh, Jurkat NFkB inh)
Cc1ccc(C(=O)C[n+]2ccc3ccccc3c2)cc1	none
OCCNc1nc2ccccc2nc1NCCO	none
Cc1ccc(NC(=O)c2ccc(OCC3CCCO3)cc2)c(C)c1 (configuration not stated)	none (no result: MITF TRPM1 inh)
CCC(C(=O)NC1CCCC1)N(Cc1ccccc1Cl)C(=O)c1snc(C(N)=O)c1N (configuration not stated)	none
CC(Sc1ncnc2c1cnn2-c1ccccc1)C(=O)NCC1CCCO1 (configuration not stated)	none
Cc1ccc(S(=O)(=O)N2c3cc(C)ccc3OCC2C(C)(C)C)cc1 (configuration not stated)	none
CCCOC(=O)c1[nH]c2c(c1C)C(=O)CC(c1ccc(OC)c(OC)c1)C2 (configuration not stated)	none
COCCN=C1NN=C(c2cc(C)n(CC3CCCO3)c2C)CS1 (configuration not stated)	none
O=C1c2ccc3c4c(ccc(c24)C(=O)N1CCCCO)C(=O)N(CCCCO)C3=O	MITF TRPM1 inh 102 (no result: 697 NFkB inh, Jurkat NFkB inh)
CCN(CC)CCn1c2c(c(SCC(=O)Nc3ccc4c(c3)OCCO4)nc1=O)CCC2	none
O=C(c1cccc(S(=O)(=O)N2CCCCCC2)c1)N1CCN(c2ccccc2)CC1	none
CN(C)c1ccc(N=Nc2nc3ccccc3n2C)cc1	MITF TRPM1 inh inconclusive, LMP1 NFkB inh 57 (no result: Shn3 inh set2)
Fc1ccc(-c2nnc(-c3ccc(Cl)cc3Cl)o2)cc1	none (no result: MITF TRPM1 inh, Gli-Sufu block)
CN(C)c1ccc(Nc2nc(N)c3ccccc3n2)cc1	LMP1 NFkB inh 70
CNc1ncc(C(=O)c2ccc(Cl)cc2)s1	none
CC1=CC(=NOC(=O)/C=C/c2ccccc2)C=C(C)C1=O	LMP1 NFkB inh 59
CC1C(=O)Nc2ccc(S(=O)(=O)Nc3ccccc3Br)cc2NC1=O (configuration not stated)	none
O=Cc1s/c(=N\S(=O)(=O)c2ccccc2)n(CCCCl)c1Cl	MITF TRPM1 inh 96.7, Shn3 inh set2 92.5 (no result: 697 NFkB inh, Jurkat NFkB inh)
CC(=O)Nc1ccc(NC2=Nc3ccccc3N3C2=Nc2c(c(C)nn2-c2ccccc2)C3c2ccccc2)cc1 (configuration not stated)	MITF TRPM1 inh 79, LMP1 NFkB inh inconclusive, Gli-Sufu block 60
O=C(NC(=S)Nc1ccc2c(c1)OCCO2)c1ccccc1F	none
Cc1ccc(C)c(S(=O)(=O)N2CCN(C(=O)c3ccc(C)s3)CC2)c1	LMP1 NFkB inh 45
N/C(=N\OC(=O)c1ccc([N+](=O)[O-])cc1Cl)c1ccccn1	LMP1 NFkB inh 56
Cc1ccccc1NC(=O)c1ccc(N/N=C/c2ccccc2O)c([N+](=O)[O-])c1	none
CSc1nnc(NC(=O)c2nc(S(=O)(=O)Cc3ccccc3F)ncc2Cl)s1	MITF TRPM1 inh 75, Shn3 inh set2 96
O=C1C(=C2CCCCC2)SC(=S)N1Cc1ccco1	LMP1 NFkB inh 44.2
CN(C)CCCN(C(=O)c1ccc([N+](=O)[O-])s1)c1nc2cc3c(cc2s1)OCCO3	MITF TRPM1 inh 67
COc1ccc(N(C)S(=O)(=O)c2cccc(C(=O)NC3CCCCC3C)c2)cc1 (configuration not stated)	none
O=C(NCCCN1CCOCC1)c1nn2c(C(F)(F)F)cc(-c3ccco3)nc2c1Cl	none
CCOc1cc(-c2noc(CCCC(N)=O)n2)cc(Br)c1OC	none
COc1ccc(/C=N/Nc2cc(C)nc3c(C)cccc23)cc1	MITF TRPM1 inh 79
COc1cc2ccnc(Cc3cccc(OC)c3OC)c2cc1OC	Shn3 inh set2 86
O=C(NNC(=O)c1cccnc1SCc1cccc([N+](=O)[O-])c1)c1ccccn1	Shn3 inh set2 96.5
Cc1cc(F)ccc1NC(=O)C1CCN(C(=O)Nc2ccccc2)CC1	none
Cc1cccc2c(C(=O)N3CCCCC3)cc(-c3ccccc3)nc12	none
NS(=O)(=O)c1ccc(N/N=C/c2cn(-c3ccccc3)nc2-c2ccccc2)c([N+](=O)[O-])c1	MITF TRPM1 inh 77 (no result: Shn3 inh set2)
CC(=O)N(C1=C(Cl)C(=O)c2ccccc2C1=O)C1CCCCC1	MITF TRPM1 inh 86
CCOc1ccc(C(=O)N2CCN(c3ccccc3)CC2)cc1OCC	none
CCOc1ccc(S(=O)(=O)N2CCC(C(=O)NCCc3ccc(OC)c(OC)c3)CC2)cc1	none
O=C(NCc1cccnc1)/C(=C\c1ccc(-c2ccc(Cl)c(Cl)c2)o1)S(=O)(=O)c1ccccc1	MITF TRPM1 inh 89.9, LMP1 NFkB inh 87.0, Shn3 inh set2 97.7 (no result: 697 NFkB inh, Jurkat NFkB inh)
CC(C)CCN1CC(O)=C(c2nc(-c3ccc(Cl)cc3)cs2)C1=N	none
CP(=O)(Nc1cc(Cl)ccc1Cl)c1nc2c(s1)CCCC2 (configuration not stated)	none
COc1cc(C(=O)NCC(=O)N/N=C(C)\C=C\c2ccccc2)cc(OC)c1OC	none
CCCCC(=NCCc1c(C)[nH]c2ccccc12)C1=C(O)CC(c2ccccc2)CC1=O (configuration not stated)	none
COc1ccc(CC(=O)N2CCN(c3cccc(Cl)c3)CC2)cc1OC	none
Cc1cc(N2CCN(C(=O)c3ccco3)CC2)n2ncc(-c3ccccc3)c2n1	none
O=C1c2ccccc2C(=O)c2cc(N3CCCCC3)ccc21	LMP1 NFkB inh 45 (no result: 697 NFkB inh, Jurkat NFkB inh)
CCN1CCN(c2ccc(S(=O)(=O)N3CCOCC3)cc2NC(=O)/C=C/c2ccc([N+](=O)[O-])cc2)CC1	MITF TRPM1 inh 64

Bioassay records from PubChem.
